CD11b adhes enh = CD11b/CD18-fibrinogen binding enhancement; AID 1499; 93,000 compounds, 0.07% hits; K562 CD11b/CD18 adhesion to fibrinogen, ATPlite luminescence; activation, % at 10 µM; P05107+P11215;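 active = 10 µM primary screen giving 50% or more activity, confirmed by 40% or more on retest at that dose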
CYP2C9 inhib = inhibitors of human CYP2C9 | P11712 | AID 777 | inhibition, % at 5 µM | CYP2C9 Supersomes, luciferin-H conversion, luminescence | 96,000 compounds, 20% hits;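 active = blocking of liver enzyme CYP2C9 beyond about 50% at 5 µM, limit read from the data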
CYP2C19 act = activators of human cytochrome P450 2C19; P33261; recombinant CYP2C19, luciferin-H EGE luminescence; stronger effect = higher value; 0 = fully inhibited enzyme, 1 = untreated enzyme; activation factor at 5 µM; 96,000 tested, under 10 active; AID 1025;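 active = activation factor of at least 2 at 5 µM in the primary screen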
CYP2C9 act = CYP2C9 (human) activation | P11712 | recombinant CYP2C9, luciferin-H conversion, luminescence; stronger effect = higher value; factor 1 = untreated enzyme, 0 = blocked | activation factor at 5 µM | 96,000 compounds, 1.4% hits | AID 1024;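 active = activation factor of 2 or more for CYP2C9 at a 5 µM dose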
CD11b adhes inh = blocks human CD11b/CD18 adhesion to fibrinogen. K562 CD11b/CD18 adhesion to fibrinogen, ATPlite luminescence; Mn2+ added to activate the integrin. AID 1497. 93,000 compounds, 0.54% hits. P05107+P11215. inhibition, % at 10 µM;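 active = primary inhibition of 50% or more at 10 µM, then 40% or more on retest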
CYP2C19 inh = inhibitors of human CYP2C19. inhibition, % at 5 µM. P33261. CYP2C19 Supersomes, luciferin-H EGE luminescence, 30 min. AID 778. 96,000 compounds, 21% hits;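 active = CYP2C19 inhibition above a set limit at 5 µM in the primary screen, cut at about 50% in these data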
Numbers stand for hits. Only some compounds are listed: those with a hit (about 28% of all), similar ones and a draw of the others.

Cc1c(C(=O)NC2=NCCS2)oc2ccccc12 was read as CD11b adhes enh inactive, CYP2C9 inhib inactive, CYP2C19 act inactive, CYP2C9 act inactive, CD11b adhes inh inactive and CYP2C19 inh 61.
For C=CCn1c(C)cc(C(=O)CSc2n[nH]c(N)n2)c1C the results were CD11b adhes enh inactive, CYP2C9 inhib inactive, CYP2C19 act inactive, CYP2C9 act 2.6, CD11b adhes inh inactive and CYP2C19 inh inactive.
Screening O=C(Oc1ccc2c(c1)OCO2)c1ccc(Br)c(S(=O)(=O)N2CCOCC2)c1 returned CD11b adhes enh inactive, CYP2C9 inhib inactive, CYP2C19 act inactive, CYP2C9 act inactive, CD11b adhes inh inactive and CYP2C19 inh inactive.
O=C(Nn1cnnc1)c1cc(-c2ccccn2)nc2ccccc12 was read as CD11b adhes enh inactive, CYP2C9 inhib inactive, CYP2C19 act inactive, CYP2C9 act inactive, CD11b adhes inh inactive and CYP2C19 inh inactive.
CNCc1ccc(OCc2ccccc2)c(OC)c1 was read as CD11b adhes enh inactive, CYP2C9 inhib inactive, CYP2C19 act inactive, CYP2C9 act inactive, CD11b adhes inh inactive and CYP2C19 inh inactive.
`CCn1c(SCC(=O)N/N=C/c2ccc(C)o2)nnc1-c1ccccc1` gave CD11b adhes enh inactive, CYP2C9 inhib inactive, CYP2C19 act inactive, CYP2C9 act inactive, CD11b adhes inh inactive and CYP2C19 inh inactive.
CC(C)(C)OCC(NC(=O)C(CC(N)=O)NC(=O)OC(C)(C)C)C(=O)OC(C)(C)C (configuration not stated) was read as CD11b adhes enh inactive, CYP2C9 inhib inactive, CYP2C19 act inactive, CYP2C9 act inactive, CD11b adhes inh inactive and CYP2C19 inh inactive.
Screening Cc1ccc(-c2nnc(SCC#CCOC(=O)c3cccs3)o2)cc1 returned CD11b adhes enh inactive, CYP2C9 inhib inactive, CYP2C19 act inactive, CYP2C9 act inactive, CD11b adhes inh inactive and CYP2C19 inh inactive.
Screening CCCCOc1ccc(S(=O)(=O)n2c(C)nc3ccccc32)cc1 returned CD11b adhes enh inactive, CYP2C9 inhib 67, CYP2C19 act inactive, CYP2C9 act inactive, CD11b adhes inh inactive and CYP2C19 inh inactive.
COc1cc(S(=O)(=O)Nc2ncccc2C)c(OC)cc1Cl was read as CD11b adhes enh inactive, CYP2C9 inhib inactive, CYP2C19 act inactive, CYP2C9 act inactive, CD11b adhes inh inactive and CYP2C19 inh 91.1.
For COc1ccc(Nc2ncccc2C(=O)O)cc1 the results were CD11b adhes enh inactive, CYP2C9 inhib inactive, CYP2C19 act inactive, CYP2C9 act inactive, CD11b adhes inh inactive and CYP2C19 inh inactive.
Screening C=CCNC(=O)CC(C)C(CCCCC)C(=O)O (configuration not stated) returned CD11b adhes enh inactive, CYP2C9 inhib inactive, CYP2C19 act inactive, CYP2C9 act inactive, CD11b adhes inh inactive and CYP2C19 inh inactive.
For COc1ccc(C2CC(c3cc(OC)ccc3OC)n3nnnc3N2)cc1 (configuration not stated) the results were CYP2C9 inhib 78.3, CYP2C19 act inactive, CYP2C9 act inactive and CYP2C19 inh 97.7.
COCCCN(C(C)=O)c1nc(-c2ccc(OC)cc2)cs1 was read as CD11b adhes enh inactive, CYP2C9 inhib inactive, CYP2C19 act inactive, CYP2C9 act inactive, CD11b adhes inh inactive and CYP2C19 inh inactive.
For Fc1ccc(N2CCN(c3nc(-c4ccco4)cc(C(F)(F)F)n3)CC2)cc1 the results were CD11b adhes enh inactive, CYP2C9 inhib inactive, CYP2C19 act inactive, CYP2C9 act inactive, CD11b adhes inh inactive and CYP2C19 inh 53.5.
`Cc1oncc1C(=S)Nc1ccccc1` gave CD11b adhes enh inactive, CYP2C9 inhib inactive, CYP2C19 act inactive, CYP2C9 act inactive, CD11b adhes inh inactive and CYP2C19 inh inactive.
For CC(C)Cc1csc(NC(=O)c2ccc(Cl)cc2)c1C(=O)O the results were CD11b adhes enh inactive and CD11b adhes inh 100.
For CCOc1ccc(C(=O)Nc2ccc(NC(=O)c3cccs3)cc2)cc1[N+](=O)[O-] the results were CD11b adhes enh inactive and CD11b adhes inh inactive.
For CCOC(=O)C1CCN(C(=O)c2c(-c3c(Cl)cccc3Cl)noc2C)CC1 the results were CD11b adhes enh inactive, CYP2C9 inhib 79, CYP2C19 act inactive, CYP2C9 act inactive, CD11b adhes inh inactive and CYP2C19 inh 70.
For COc1ccccc1CC1(C)NC(=O)N(CC(=O)N2CC(C)OC(C)C2)C1=O (configuration not stated) the results were CD11b adhes enh inactive, CYP2C9 inhib inactive, CYP2C19 act inactive, CYP2C9 act inactive, CD11b adhes inh inactive and CYP2C19 inh 56.7.
`CC(=O)Nc1sc2c(c1CN1CCN(c3ccccn3)CC1)CCCC2` gave CD11b adhes enh inactive, CYP2C9 inhib inactive, CYP2C19 act inactive, CYP2C9 act inactive, CD11b adhes inh inactive and CYP2C19 inh 82.
For Cc1ccccc1S(=O)(=O)Cc1ccc(C(=O)O)o1 the results were CD11b adhes enh inactive, CYP2C9 inhib inactive, CYP2C19 act inactive, CYP2C9 act inactive, CD11b adhes inh inactive and CYP2C19 inh inactive.
`CCc1nc(SCC(=O)Nc2cc(C)on2)c2c(=O)n(C)c(=O)n(C)c2n1` gave CD11b adhes enh inactive, CYP2C9 inhib inactive, CYP2C19 act inactive, CYP2C9 act inactive, CD11b adhes inh inactive and CYP2C19 inh inactive.
`CCOc1cccc(OCCOCCn2cnc3ccccc3c2=O)c1` gave CD11b adhes enh inactive, CYP2C9 inhib 86, CYP2C19 act inactive, CYP2C9 act inactive, CD11b adhes inh inactive and CYP2C19 inh 94.
`COc1ccc(NC(C)c2cc(Cl)ccc2O)cc1` (configuration not stated) gave CD11b adhes enh inactive, CYP2C9 inhib inactive, CYP2C19 act inactive, CYP2C9 act inactive, CD11b adhes inh inactive and CYP2C19 inh 58.4.
`Cc1ccccc1-c1nnn(CC(=O)NCc2ccc3c(c2)OCO3)n1` gave CD11b adhes enh inactive, CYP2C9 inhib 82, CYP2C19 act inactive, CYP2C9 act inactive, CD11b adhes inh inactive and CYP2C19 inh inactive.
O=C1OCC(CO)(CO)N=C1NNc1ccccc1Cl was read as CD11b adhes enh inactive, CYP2C9 inhib inactive, CYP2C19 act inactive, CYP2C9 act inactive, CD11b adhes inh inactive and CYP2C19 inh 50.3.
For O=S(=O)(NC1CCCCC1)c1ccc(Br)cc1 the results were CD11b adhes enh inactive, CYP2C9 inhib inactive, CYP2C19 act inactive, CYP2C9 act inactive, CD11b adhes inh inactive and CYP2C19 inh 80.
CC1=C(C(=O)OCC(C)C)C(c2cccc(F)c2)N2C(=O)C(C)SC2=N1 (configuration not stated) was read as CD11b adhes enh inactive, CYP2C9 inhib 75, CYP2C19 act inactive, CYP2C9 act inactive, CD11b adhes inh inactive and CYP2C19 inh 75.
O=C(c1ccc(F)cc1)N1CCCCC(Sc2nnc3ccccn23)C1=O (configuration not stated) was read as CD11b adhes enh inactive, CYP2C9 inhib inactive, CYP2C19 act inactive, CYP2C9 act inactive, CD11b adhes inh inactive and CYP2C19 inh inactive.
For Cc1noc2ncnc(Sc3c(Cl)cccc3Cl)c12 the results were CD11b adhes enh inactive, CYP2C9 inhib 52.1, CYP2C19 act inactive, CYP2C9 act inactive, CD11b adhes inh inactive and CYP2C19 inh 97.0.
